In article PMC11062922 (Nature Chemical Biology, 2023):
Where two headings read alike, the source gives them in different places.

Key:
AAK1 = test system: AAK1; parameters: species or system human, MV4-11 + K-562 + COLO205 + SK-N-BE2 + OVCAR-8; settings: read-out: apparent Kd, compound concentrations: 100 nM and 1000 nM (sheet 'Samples'), n = 1
CLK1 = test system: CLK1; parameters: species or system human, MV4-11 + K-562 + COLO205 + SK-N-BE2 + OVCAR-8; settings: read-out: apparent Kd, compound concentrations: 100 nM and 1000 nM (sheet 'Samples'), n = 1
CLK4 = test system: CLK4; parameters: species or system human, MV4-11 + K-562 + COLO205 + SK-N-BE2 + OVCAR-8; settings: read-out: apparent Kd, compound concentrations: 100 nM and 1000 nM (sheet 'Samples'), n = 1
CSNK2A1;CSNK2A3 = test system: CSNK2A1;CSNK2A3; parameters: species or system human, MV4-11 + K-562 + COLO205 + SK-N-BE2 + OVCAR-8; settings: read-out: apparent Kd, compound concentrations: 100 nM and 1000 nM (sheet 'Samples'), n = 1
CSNK2A2 = test system: CSNK2A2; parameters: species or system human, MV4-11 + K-562 + COLO205 + SK-N-BE2 + OVCAR-8; settings: read-out: apparent Kd, compound concentrations: 100 nM and 1000 nM (sheet 'Samples'), n = 1
Q6ZSR9 = Q6ZSR9 (human, UniProt Q6ZSR9); parameters: species or system MV4-11 + K-562 + COLO205 + SK-N-BE2 + OVCAR-8; settings: read-out: apparent Kd, compound concentrations: 100 nM and 1000 nM (sheet 'Samples'), n = 1
ABL1 = test system: ABL1; parameters: species or system human, MV4-11 + K-562 + COLO205 + SK-N-BE2 + OVCAR-8; settings: read-out: apparent Kd, compound concentrations: 100 nM and 1000 nM (sheet 'Samples'), n = 1
ABL2 = test system: ABL2; parameters: species or system human, MV4-11 + K-562 + COLO205 + SK-N-BE2 + OVCAR-8; settings: read-out: apparent Kd, compound concentrations: 100 nM and 1000 nM (sheet 'Samples'), n = 1
BCR = test system: BCR; parameters: species or system human, MV4-11 + K-562 + COLO205 + SK-N-BE2 + OVCAR-8; settings: read-out: apparent Kd, compound concentrations: 100 nM and 1000 nM (sheet 'Samples'), n = 1
GAK = test system: GAK; parameters: species or system human, MV4-11 + K-562 + COLO205 + SK-N-BE2 + OVCAR-8; settings: read-out: apparent Kd, compound concentrations: 100 nM and 1000 nM (sheet 'Samples'), n = 1
FYN = test system: FYN; parameters: species or system human, MV4-11 + K-562 + COLO205 + SK-N-BE2 + OVCAR-8; settings: read-out: apparent Kd, compound concentrations: 100 nM and 1000 nM (sheet 'Samples'), n = 1
HCK = test system: HCK; parameters: species or system human, MV4-11 + K-562 + COLO205 + SK-N-BE2 + OVCAR-8; settings: read-out: apparent Kd, compound concentrations: 100 nM and 1000 nM (sheet 'Samples'), n = 1
LCK = test system: LCK; parameters: species or system human, MV4-11 + K-562 + COLO205 + SK-N-BE2 + OVCAR-8; settings: read-out: apparent Kd, compound concentrations: 100 nM and 1000 nM (sheet 'Samples'), n = 1
PTK6 = test system: PTK6; parameters: species or system human, MV4-11 + K-562 + COLO205 + SK-N-BE2 + OVCAR-8; settings: read-out: apparent Kd, compound concentrations: 100 nM and 1000 nM (sheet 'Samples'), n = 1
RIPK2 = test system: RIPK2; parameters: species or system human, MV4-11 + K-562 + COLO205 + SK-N-BE2 + OVCAR-8; settings: read-out: apparent Kd, compound concentrations: 100 nM and 1000 nM (sheet 'Samples'), n = 1
RIPK3 = test system: RIPK3; parameters: species or system human, MV4-11 + K-562 + COLO205 + SK-N-BE2 + OVCAR-8; settings: read-out: apparent Kd, compound concentrations: 100 nM and 1000 nM (sheet 'Samples'), n = 1
TNK1 = test system: TNK1; parameters: species or system human, MV4-11 + K-562 + COLO205 + SK-N-BE2 + OVCAR-8; settings: read-out: apparent Kd, compound concentrations: 100 nM and 1000 nM (sheet 'Samples'), n = 1
YES1 = test system: YES1; parameters: species or system human, MV4-11 + K-562 + COLO205 + SK-N-BE2 + OVCAR-8; settings: read-out: apparent Kd, compound concentrations: 100 nM and 1000 nM (sheet 'Samples'), n = 1
RET = test system: RET; parameters: species or system human, MV4-11 + K-562 + COLO205 + SK-N-BE2 + OVCAR-8; settings: read-out: apparent Kd; compound concentrations: 100 nM and 1000 nM (sheet 'Samples'), CATDS: 5.3896447188978902E-2; n = 1

Chain of Q6ZSR9 (Q6ZSR9 whole entry, looked up): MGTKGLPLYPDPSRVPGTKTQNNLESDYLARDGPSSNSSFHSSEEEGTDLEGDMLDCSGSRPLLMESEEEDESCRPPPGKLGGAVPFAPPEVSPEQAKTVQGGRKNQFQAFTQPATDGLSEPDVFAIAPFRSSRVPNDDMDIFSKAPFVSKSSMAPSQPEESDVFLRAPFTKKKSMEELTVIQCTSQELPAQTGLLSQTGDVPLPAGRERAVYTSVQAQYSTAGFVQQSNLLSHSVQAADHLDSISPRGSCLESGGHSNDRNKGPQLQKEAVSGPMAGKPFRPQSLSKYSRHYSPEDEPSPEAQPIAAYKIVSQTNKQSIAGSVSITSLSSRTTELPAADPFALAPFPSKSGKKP

O=C1N=C(NCCc2cccc(Cl)c2)S/C1=C\c1ccc2ncccc2c1 [RO4509201-000]
potency estimated from few doses (AAK1; CATDS: 5.6248629663802403E-2): 1640 nM | potency estimated from few doses (CLK1; CATDS: 0.11223755313714801): 275 nM | potency estimated from few doses (CLK4; CATDS: 0.15614566648302999): 153 nM | potency estimated from few doses (CSNK2A1;CSNK2A3; CATDS: 0.170383689424982): 133 nM | potency estimated from few doses (CSNK2A2; CATDS: 0.201313292648233): 103 nM

COc1cc(Nc2nccc(N3CCC(NC(=O)C4COc5ccccc5O4)C3)n2)cc(OC)c1OC (centres unmarked) [GSK1379761A]
potency estimated from few doses (AAK1; CATDS: 0.26357344915845798): 1120 nM | potency estimated from few doses (Q6ZSR9; CATDS: 0.25714063136794202): 1170 nM

COc1cccc(-n2ncc3c(N/N=C/c4ccc(C(=O)NCCN(C)C)cc4)ncnc32)c1.Cl [GW784307A]
potency estimated from few doses (ABL1; CATDS: 7.2174093506066003E-2): 114 nM | potency estimated from few doses (ABL2; CATDS: 3.8634429049696897E-2): 479 nM | potency estimated from few doses (BCR; CATDS: 0.110130424240114): 53.4 nM | potency estimated from few doses (CLK1; CATDS: 2.9878019560437799E-2): 1060 nM | potency estimated from few doses (CLK4; CATDS: 3.0333782570854902E-2): 1010 nM | potency estimated from few doses (CSNK2A1;CSNK2A3; CATDS: 5.2102189470279198E-2): 227 nM | potency estimated from few doses (CSNK2A2; CATDS: 8.6711561514054597E-2): 80.9 nM | potency estimated from few doses (GAK; CATDS: 2.92049494926887E-2): 1160 nM

COc1ccccc1CCNC1=NC(=O)/C(=C/c2ccc3ncccc3c2)S1 [RO4503316-000]
potency estimated from few doses (AAK1; CATDS: 8.9875957971869994E-2): 1540 nM | potency estimated from few doses (CLK1; CATDS: 0.207972147405552): 120 nM | potency estimated from few doses (CLK4; CATDS: 0.25242389415209998): 86.4 nM | potency estimated from few doses (CSNK2A1;CSNK2A3; CATDS: 0.132518653833052): 327 nM | potency estimated from few doses (CSNK2A2; CATDS: 0.17333569062509099): 171 nM | potency estimated from few doses (Q6ZSR9; CATDS: 9.2411068480935804E-2): 1310 nM

CC(C)c1nc(-c2cccc(NS(=O)(=O)c3ccccc3)c2)c(-c2ccnc(Nc3ccc4c(c3)CN(C)CC4)n2)s1 [GSK1649598A]
potency estimated from few doses (ABL1; CATDS: 2.01463365951845E-2): 368 nM | potency estimated from few doses (ABL2; CATDS: 3.9720351054025098E-2): 93.8 nM | potency estimated from few doses (BCR; CATDS: 1.4720639450574301E-2): 924 nM | potency estimated from few doses (FYN; CATDS: 1.9244455455098501E-2): 413 nM | potency estimated from few doses (GAK; CATDS: 0.115621915519597): 19.8 nM | potency estimated from few doses (HCK; CATDS: 1.6425065187182699E-2): 643 nM | potency estimated from few doses (LCK; CATDS: 3.58702015349356E-2): 112 nM | potency estimated from few doses (PTK6; CATDS: 1.42958167275793E-2): 1030 nM | potency estimated from few doses (RIPK2; CATDS: 2.88864910940058E-2): 167 nM | potency estimated from few doses (RIPK3; CATDS: 1.96372512533491E-2): 392 nM | potency estimated from few doses (TNK1; CATDS: 3.1602555545839801E-2): 141 nM | potency estimated from few doses (YES1; CATDS: 2.5454428176696801E-2): 216 nM

Cn1cc(C2=C(c3cn(CCCO)c4ccccc34)C(=O)NC2=O)c2ccccc21 [RO0317377-000]
potency estimated from few doses (AAK1; CATDS: 0.115071291343016): 1300 nM | potency estimated from few doses (Q6ZSR9; CATDS: 0.107617362332997): 1540 nM

CN1C(=O)c2ccccc2N(C)c2nc(Nc3cnn(C4CCNCC4)c3)ncc21 [XMD-17-51]
potency estimated from few doses (ABL1; CATDS: 3.0247523924653401E-2): 152 nM | potency estimated from few doses (ABL2; CATDS: 2.0369269177780699E-2): 429 nM | potency estimated from few doses (BCR; CATDS: 6.3621758322441394E-2): 32.4 nM | potency estimated from few doses (FYN; CATDS: 1.52897278360091E-2): 1140 nM | potency estimated from few doses (HCK; CATDS: 1.5765780158237999E-2): 1000 nM | potency estimated from few doses (LCK; CATDS: 2.0561496325198901E-2): 418 nM | potency estimated from few doses (PTK6; CATDS: 1.5181861275826099E-2): 1170 nM | potency estimated from few doses (RET): 44.2 nM | potency estimated from few doses (RIPK2; CATDS: 1.9176534260091301E-2): 514 nM | potency estimated from few doses (TNK1; CATDS: 2.1534980047370499E-2): 366 nM | potency estimated from few doses (YES1; CATDS: 2.1066601667733099E-2): 389 nM

Cl.O=C1N=C(NCc2ccccn2)S/C1=C\c1ccc2ncccc2c1 [RO4874953-001]
potency estimated from few doses (AAK1; CATDS: 0.10575738699934099): 813 nM | potency estimated from few doses (CLK1; CATDS: 9.3934655889041305E-2): 1020 nM | potency estimated from few doses (CLK4; CATDS: 0.12673851417901799): 598 nM | potency estimated from few doses (CSNK2A1;CSNK2A3; CATDS: 0.103683643435769): 843 nM | potency estimated from few doses (CSNK2A2; CATDS: 0.101925374884365): 870 nM | potency estimated from few doses (GAK; CATDS: 8.1785679571560799E-2): 1370 nM | potency estimated from few doses (Q6ZSR9; CATDS: 8.7999658255021304E-2): 1160 nM

COc1cc(Nc2ccnc3cc(-c4ccncc4)ccc23)cc(OC)c1OC.Cl [GW494610A]
potency estimated from few doses (ABL1; CATDS: 2.4379025884203698E-2): 1070 nM | potency estimated from few doses (ABL2; CATDS: 2.97420098626874E-2): 523 nM | potency estimated from few doses (BCR; CATDS: 4.8840213207685099E-2): 133 nM | potency estimated from few doses (GAK; CATDS: 0.18484170134518799): 10.7 nM | potency estimated from few doses (RIPK2; CATDS: 0.24490143470797801): 7.12 nM | potency estimated from few doses (RIPK3; CATDS: 2.5857205413597002E-2): 848 nM

COc1ccccc1CNC1=NC(=O)/C(=C/c2ccc3ncccc3c2)S1 [RO4503315-000]
potency estimated from few doses (AAK1; CATDS: 7.6030940071323702E-2): 908 nM | potency estimated from few doses (CLK1; CATDS: 0.30628277203205201): 30.8 nM | potency estimated from few doses (CLK4; CATDS: 0.47450505844259699): 14.8 nM | potency estimated from few doses (CSNK2A1;CSNK2A3; CATDS: 0.129899516900844): 197 nM | potency estimated from few doses (CSNK2A2; CATDS: 0.121862828094444): 231 nM | potency estimated from few doses (Q6ZSR9; CATDS: 7.7270195347091397E-2): 858 nM
